Results reported in the supplement of paper PMC13380429.

Columns and labels:
[1] = tested on: Vero E6 infected with SARS-CoV-2; assay: morphology score (similarity to uninfected cells); higher = more like uninfected cells; details: 24 h
[2] = tested on: Vero E6 infected with SARS-CoV-2; assay: SARS-CoV-2 infection rate relative to infected DMSO; higher = more infection, active = 60 or less; details: 24 h

| Structure (SMILES) | morphology score [1] | SARS-CoV-2 infection rate [2] |
| --- | --- | --- |
| CCOC(=O)[C@@H](N)Cc1ccc(O)c(O)c1 [etilevodopa] (10 µM) | -0.149 | 110% (inactive) |
| CN1CCN(CCOc2cc(OC3CCOCC3)c3c(Nc4c(Cl)ccc5c4OCO5)ncnc3c2)CC1 [saracatinib] (10 µM) | -0.132 | 110% (inactive) |
| Cc1cccn2c(=O)c(/C=C(\C#N)c3nc4ccccc4s3)c(Oc3ccc(F)cc3)nc12 (10 µM) | 0.0128 | 102% (inactive) |
| COc1cc2c(cc1OC)-c1cc3nc4ccccc4nc3n1C(C)(C)C2 (10 µM) | 0.134 | 91% (inactive) |
| Cc1ccccc1N1CCN(S(=O)(=O)C[C@]23CC[C@H](C[C@@H]2NC(=O)[C@@H](N)CCS(C)(=O)=O)C3(C)C)CC1 (10 µM) | 0.049 | 95% (inactive) |
| CC(=O)NCCc1c(Cc2ccccc2)[nH]c2ccccc12 [luzindole] (10 µM) | 0.0073 | 99% (inactive) |
| CCOC(=O)[C@H](CCc1ccccc1)N[C@@H](C)C(=O)N1C(=O)N(C)C[C@H]1C(=O)O [imidapril] (10 µM) | -0.0373 | 117% (inactive) |
| COc1cc(S(C)(=O)=O)ccc1Nc1nc2ccc(-c3ccc(NC(=O)[C@H](C)c4ccc(F)cc4)cc3)cn2n1 (10 µM) | -0.122 | 105% (inactive) |
| O=C(O)Cc1cccc2c(=O)cc(-c3ccccc3)oc12 [mitoflaxone] (10 µM) | 0.0177 | 106% (inactive) |
| CCN(CCO)CCCC(C)Nc1ccnc2cc(Cl)ccc12 (configuration not stated) [hydroxychloroquine] (10 µM) | 0.362 | 88% (inactive) |
| CC(=O)[C@H]1CC[C@H]2[C@@H]3CCC4=CC(=O)CC[C@]4(C)[C@H]3CC[C@]12C [progesterone] (10 µM) | 0.206 | 96% (inactive) |
| COc1cccc(OC)c1OCCNC[C@H]1COc2ccccc2O1 (10 µM) | 0.138 | 108% (inactive) |
| O=C(O)COC(=O)Cc1ccccc1Nc1c(Cl)cccc1Cl [aceclofenac] (10 µM) | -0.0479 | 110% (inactive) |
| CN(C)CCOC1=Cc2ccccc2Sc2ccc(Cl)cc21 [zotepine] (0.833333 µM) | 0.061 | 106% (inactive) |
| COC(=O)[C@@H](N)CCCNC(=N)N[N+](=O)[O-] (10 µM) | 0.125 | 98.5% (inactive) |
| O=C(NC(Cc1cc(=O)[nH]c2ccccc12)C(=O)O)c1ccc(Cl)cc1 (configuration not stated) [rebamipide] (10 µM) | 0.0758 | 104% (inactive) |

| Structure (SMILES) | morphology score [1] | SARS-CoV-2 infection rate [2] |
| --- | --- | --- |
| O=c1[nH]cnc2c1cnn2[C@@H]1O[C@H](CO)[C@@H](O)[C@H]1O [allopurinol-riboside] (10 µM) | 0.0253 | 109% (inactive) |
| CCCCCCCCCCOc1cc2c(O)c(C(=O)OCC)cnc2cc1OCC [decoquinate] (10 µM) | 0.147 | 101% (inactive) |
| NC(N)=Nc1nc(CSCCN/C=N/S(=O)(=O)c2ccc(Br)cc2)cs1 [ebrotidine] (10 µM) | 0.0177 | 97% (inactive) |
| O=C1NS(=O)(=O)c2ccccc21 [saccharin] (10 µM) | -0.085 | 106% (inactive) |
| Nc1ncnc2c1c(-c1cccc(OCc3ccccc3)c1)cn2C1CC(CN2CCCC2)C1 (stereo in doubt) (0.833333 µM) | 0.0762 | 92% (inactive) |
| CCN(CC)C(=S)SSC(=S)N(CC)CC [disulfiram] (10 µM) | 0.548 | 23% (active) |
| O=C(/C=C/c1ccc(CN(CCO)CCc2c[nH]c3ccccc23)cc1)NO [dacinostat] (0.833333 µM) | 0.00104 | 104% (inactive) |
| OC[C@H]1O[C@@H](n2cnc3c(NC4CCCC4)ncnc32)[C@H](O)[C@@H]1O [N6-cyclopentyladenosine] (10 µM) | -0.0139 | 109% (inactive) |
| NC(=O)c1cccc(-c2cccc(OC(=O)NC3CCCCC3)c2)c1 (10 µM) | 0.00303 | 104% (inactive) |
| c1ccc(Cn2c(N3CCNCC3)nc3ccccc32)cc1 [lerisetron] (10 µM) | 0.0474 | 100% (inactive) |
| O=S(=O)(NCC1CC1)c1ccc(Nc2nccc(N3CCCc4cc(O)ccc43)n2)cc1 [pyrintegrin] (0.833333 µM) | 0.71 | 60.5% (inactive) |
| CC(=O)N1CCC(C(=O)N(CCCN2CCC(Cc3ccc(C(N)=O)cc3)CC2)c2ccc(C)c(Cl)c2)CC1 (10 µM) | 0.0284 | 107% (inactive) |
| CC(C)Nc1cc(-c2c[nH]c(C(=O)N[C@H](CO)c3cccc(Cl)c3)c2)c(Cl)cn1 (0.833333 µM) | -0.017 | 109% (inactive) |
| Cn1c(=O)c2c(ncn2C)n(C)c1=O [caffeine] (10 µM) | -0.174 | 113% (inactive) |
| O=C(NCCCN1CCC2(CC1)OCc1ccccc12)[C@H]1CCCN1Cc1ccccc1 (10 µM) | 0.505 | 63.5% (inactive) |
